tim23-1 inh = growth inhibitors of tim23-1 mutant yeast, primary screen, luminescence, uHTS; AID 463212, 2010; hit rate 1.3% among 330,000; inhibition, % at 20 µM; S. cerevisiae tim23-1 growth, BacTiter-Glo luminescence, 24 h;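 active = growth inhibition of the mutant yeast at or above 50%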;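 also: temperature-sensitive mutant grown at 25 °C; plate controls were DMSO-treated mutant yeast for no effect and medium wells lacking yeast for full effect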
PfHsp90 set2 = growth inhibition of PfHsp90-expressing yeast, primary screen, antimalarial PfHsp90 inhibitor project, S. cerevisiae, BacTiter-Glo luminescence, single point, set 2 | BacTiter-Glo ATP, 48 h; yeast lacking PDR1 and PDR3 efflux regulators | inhibition, % at 9.4 µM | hit rate 0.32% among 310,000 | AID 504621, 2011;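 active = every replicate shows inhibition above about 80%, whatever the replicate mean, limit read from the data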;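 also: 0% = DMSO neutral controls and 100% = 20 µM radicicol positive controls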
TIM10 inh = growth inhibitors of isogenic TIM10 control yeast, primary screen, counter-screen for tim10-1 yeast inhibitor project, luminescence, uHTS; AID 463195, 2010; S. cerevisiae TIM10 strain growth, BacTiter-Glo luminescence, 24 h; inhibition, % at 10 µM; hit rate 1.4% among 330,000;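 active = inhibition of 40% or more at the single tested concentration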;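 also: wild-type TIM10 isogenic control strain grown at permissive 25 °C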
V-ATPase pH = regulators of yeast V-ATPase proton pumping, primary screen, pHLuorin cytosolic pH fluorescence; hit rate 0.37% among 350,000; S. cerevisiae; response, % at 10 µM; in the data active = response mostly above about 7.3%, no sharp cut-off; inactive = mostly below about 5.4%; also: actives read high
tim10-1 inh = growth inhibitors of tim10-1 mutant yeast, primary screen, luminescence, uHTS; S. cerevisiae tim10-1 ts strain growth, BacTiter-Glo, 24 h; inhibition, % at 20 µM; hit rate 2.2% among 330,000;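 active = inhibition of at least 40%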;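 also: mutant grown at 25 °C; 0% = DMSO wells with yeast and 100% = wells holding no yeast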
TIM10 conf = growth inhibitors of wild-type TIM10 yeast, confirmation, counter-screen for tim10-1 synthetic lethality project, single concentration, luminescence, S. cerevisiae. shares compounds with TIM10 inh. S. cerevisiae tim10 strain growth, BacTiter-Glo luminescence, 24 h. inhibition, % at 10 µM. hit rate 63% among 4,600;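 active = inhibition of yeast growth at or above a set limit in either of two replicates at 10 µM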;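 also: this counterscreen used the strain with wild-type TIM10; 0% = yeast with DMSO and 100% = medium wells lacking yeast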
* hit, by the source's call; / = no result shown. Compounds with a hit are over-represented: about 3.7% of the library has one in this group of screens.

SMILES	tim23-1 inh	PfHsp90 set2	TIM10 inh	V-ATPase pH	tim10-1 inh	TIM10 conf
COc1ccc(Cl)cc1C(=O)O/N=C(\N)c1ccncc1	6	2	3	-2	13	/
Cc1nc2ccc(NC(=O)c3ccccc3)cc2s1	30	12	44*	-3	-5	7
O=C(c1ccc(Br)cc1)N(c1ccccn1)C1CCCCC1	36	-3	22	0	23	/
CCc1ccc(C(=O)NNc2ccc(Cl)cc2)cc1	31	-2	53*	-3	5	53*
COc1ccc(Nc2ccc3c(c2)=NC2(CCCCC2)[N+]=3[O-])cc1	36	/	47*	-2	37	4
Cc1cc(N2CCN(c3ccccc3)CC2)n2cc(-c3ccccc3)nc2n1	45	3	19	4	34	/
CC(C)(C)C1=CC(=Nc2ccccc2N)C=C(C(C)(C)C)C1=O	6	-24	-4	2	7	/
CCOc1ccc(-n2ccnc(SCC(=O)Nc3ccc(OC)cc3OC)c2=O)cc1	9	16	15	4	27	/
Oc1ccc(Cl)cc1CNc1ccccn1	4	-31	0	-2	1	/
C=CCNC(=S)N/N=C(\C)c1cccc(OC)c1	44	-10	41*	-3	27	20
O=C(CCCOc1ccc(Cl)cc1Cl)N/N=C/c1ccccc1	21	4	5	0	6	/
Cc1cc(Cl)c(S(N)(=O)=O)cc1OCC(N)=O	2	-1	10	1	2	/
O=C(NCc1nc(-c2ccc(Cl)cc2)no1)c1ccc2c(c1)OCO2	20	0	43*	1	-20	8
O=C(NN1C(=O)/C(=C/c2ccc(O)cc2)SC1=S)c1cccc(O)c1	6	-5	5	-1	6	/
CC(=O)C12OC(C)(C)OC1CC1C3CCC4=CC(=O)C=CC4(C)C3(F)C(O)CC12C (stereo not given)	/	-11	/	2	/	/
Cc1ccc(NC(=O)C/C(N)=N/OC(=O)Nc2cccc(Cl)c2)cc1	11	18	40*	3	36	24
CCOC(=O)c1cc2cc3ccccc3cc2[nH]1	45	-25	43*	4	32	12
Cc1noc(C)c1NC(=O)N(C)C[C@@H]1OCc2ccccc2-c2c(n(C)c3ccccc23)C(=O)N([C@H](C)CO)C[C@H]1C	/	/	/	-2	/	/
C[C@@H]1CN([C@@H](C)CO)C(=O)CCCn2nncc2CO[C@H]1CN(C)C(=O)NC1CCCCC1	/	/	/	0	/	/
Cc1cc(N/N=C/c2c[nH]c3ccccc23)c2ccccc2n1	39	11	54*	-5	34	34*
COc1ccc(OC(C)C(=O)N(C)Cc2nc(-c3ccc(OC)cc3)no2)cc1 (stereo not given)	18	-17	25	-2	10	/
Cc1ccc(CN2CCN(/N=C\C(Br)=C\c3ccccc3)CC2)cc1	22	14	44*	-1	38	23
Cc1ccc(NCc2nnc(SCC(N)=O)o2)c(C)c1	13	/	8	2	1	/
CCSc1nsc(NC(=O)Nc2ccccc2F)n1	26	3	-4	1	19	/
COc1ccccc1Nc1nc(NCCCN(C)C)nc(N)c1[N+](=O)[O-]	11	-10	-2	1	12	/
SMILES	tim23-1 inh	PfHsp90 set2	TIM10 inh	V-ATPase pH	tim10-1 inh	TIM10 conf
c1ccc(C(c2nnnn2C2CCCC2)N2CCN(c3nc4ccccc4s3)CC2)cc1 (stereo not given)	12	-13	47*	1	36	-19
Cc1c(Cl)cccc1NC(=O)CN(C1CCCCC1)S(C)(=O)=O	11	10	6	6	7	/
O=C(Nc1ccccn1)c1ccc2c(=O)n3c(nc2c1)CCCCC3	48	-10	51*	2	14	35*
Cc1c(C(=O)NC(=S)Nc2ccccc2N2CCCC2)cccc1[N+](=O)[O-]	42	-9	42*	-2	39	32*
CC1CCN(S(=O)(=O)c2ccc(NC(=O)c3ccncc3)cc2)CC1	30	-37	18	2	37	/
CCCCOC(=O)CSCC(=O)N1N=C(c2cccs2)CC1c1ccc(F)cc1 (stereo not given)	32	-16	30	-1	32	/
CC1=C(C)C(O)N(Cc2ccccc2)C1=O (stereo not given)	-9	-1	-2	0	7	/
O=C(Nc1ccc(C(O)(C(F)(F)F)C(F)(F)F)cc1)c1ccc(Cl)c([N+](=O)[O-])c1	30	13	59*	-1	38	2
COc1ccc(N2CCN(C(=O)CNC(=O)c3ccco3)CC2)cc1	-11	-17	5	0	6	/
COC(=O)CCS(=O)(=O)c1nc(-c2ccccc2)cc(C(F)(F)F)n1	34	10	45*	0	20	31*
CCN(CC)c1ccc(-n2c(C)c(C(C)=O)c(C(C)=O)c2C)cc1	41	/	44*	2	37	19
Cc1cc(C)c(C(=O)C(C)OC(=O)Cn2cnc3c2c(=O)n(C)c(=O)n3C)cc1C (stereo not given)	-7	-23	58*	0	-17	-33
CCOP(=O)(OCC)c1nc(-c2ccc(Cl)cc2Cl)oc1N1CCOCC1	38	-9	19	-5	4	/
CN1/C(=C\C=C(/C#N)C(=O)Nc2ccc(Cl)cc2)C(C)(C)c2ccccc21	0	0	-1	2	-7	/
Cc1c(C(=O)NCc2ccc(F)cc2)c(-c2ccccc2)nn1-c1ccccc1	26	4	43*	-2	28	37*
COc1ccc(OC)c(S(=O)(=O)Nc2cc(C)on2)c1	10	-43	3	-2	-9	/
CC(C)c1ccc(N2CC(C)(C)C2=O)cc1	9	-16	-12	-8	-16	/
Cc1c(CN2CCC(CO)(CCOc3ccccc3)CC2)[nH]c2c(Cl)cccc12	-22	5	44*	6	-40	16
COc1cc(OC)cc(C(=O)NNC(=O)c2cc(S(=O)(=O)N3CCOCC3)ccc2F)c1	-6	-7	-3	-9	-5	/
Cc1ccc(NC(=S)N/N=C2/CCCCc3ccccc32)cc1	37	-96	45*	-3	27	38*
O=C(Nc1cccc(Cl)c1)c1ccc2ncsc2c1	31	13	50*	-2	25	45*

Screens: PubChem, several laboratories
